Compounds without any hit were thinned out: in the full panel of roughly 83,000, 20% have a hit.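 Assay: single dose, 48 h. Readout: percent growth (0 = no net growth; negative = cell death). Active: <10.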 Values without a mark were called inactive. Calls of active or inactive are those of the source.
Key:
Assay in all cases: NCI-60 one-dose screen, 48 h (100 = growth as untreated, 0 = no growth, -100 = all killed)
[1] = system: NCI-H23 lung; settings: 10 µM unless noted
[2] = system: NCI-H226 lung; settings: 10 µM unless noted
[3] = system: NCI-H322M lung; settings: 10 µM unless noted
[4] = system: HOP-62 NSCLC; settings: 10 µM unless noted
[5] = system: NCI-H460 lung; settings: 10 µM unless noted
[6] = system: A549/ATCC NSCLC; settings: 10 µM unless noted
[7] = system: 786-0 renal; settings: 10 µM unless noted
[8] = system: COLO 205 colon; settings: 10 µM unless noted
[9] = system: DU-145 prostate; settings: 10 µM unless noted
[10] = system: K-562 leukemia; settings: 10 µM unless noted
[11] = system: MALME-3M melanoma; settings: 10 µM unless noted
[12] = system: MDA-MB-231 breast; settings: 10 µM unless noted
[13] = system: RXF 393 renal; settings: 10 µM unless noted
[14] = system: SF-268 CNS; settings: 10 µM unless noted
[15] = system: SF-295 CNS; settings: 10 µM unless noted
[16] = system: SF-539 CNS; settings: 10 µM unless noted
[17] = system: UACC-257 melanoma; settings: 10 µM unless noted
[18] = system: M14 melanoma; settings: 10 µM unless noted
[19] = system: HOP-92 NSCLC; settings: 10 µM
[20] = system: NCI-H522 lung; settings: 10 µM

SMILES	growth [1]	growth [2] [%]	growth [3] [%]	growth [4]	growth [5]	growth [6] [%]	growth [7]	growth [8]	growth [9] [%]	growth [10]	growth [11] [%]	growth [12]	growth [13]	growth [14] [%]	growth [15]	growth [16] [%]	growth [17]	growth [18]	growth [19] [%]	growth [20] [%]
N=C(c1ccccc1)N(Cc1ccccc1)Cc1ccccc1	92.9%	104	84	97.1%	98.3%	90.3	86.5%	88.2%	111	76.2%	93.8	79.6%	85%	103	59.2%	103	94%	78%		
CCCCCCCCCCCCOC(=O)/C=C\C(=O)NC(N)=O	110%	96.8	111	101%	93.2%	81.6	89.9%	111%	95.4	44.2%	102	93.5%	69.3%	107	102%	95.5	85.2%	93.6%		
O=C(CCl)NC1c2ccccc2Oc2ccccc21	70.4%	98.1	97.9	75.5%	64.8%	71.7	77.2%	103%	65.5	45.6%	74.1	60.7%	80.1%	64.4	81.2%	82.4	63.6%	77.8%		
O=C(O)CS(=O)c1ccc(Cl)cc1 (stereo not given)	106%	103	87.7	101%	104%	103	95.7%	107%	109	81.8%	99.8	118%	103%	109	94.9%	106	99.3%	102%		
O=C(CCl)c1ccc2c(c1)CCCC2	105%	108	94.3	107%	107%	101	90.6%	113%	110	72.1%	80.8	103%	99%	104	70.2%	90.8	98.1%	95.5%		
S=C(N/N=C/c1cc(Cl)cc(Cl)c1)NC12CC3CC(CC(C3)C1)C2	97.8%	79.6	62.2	78.2%	34.4%	45	71%	68.8%	77.4	79.5%	54.6	52.6%	67.2%	64.6	35.1%	68.9	83%	89%		
C/C=C/C/C=C/[C@H](C)C[C@H](O)[C@@H]1C[C@@H]2O[C@H]2/C=C/[C@H](O)[C@@H](O)/C=C/C[C@H](C)CC(=O)O1	83%	87	88.9	89.6%	62.8%	71.8	83.3%	109%	90.7	65.8%	103	90%	117%	85.8	84.5%	85.2	110%	81.5%		
CC(=O)c1ccc2c(c1)c1ccccc1n2C	94.1%	84.2	86.2	83.2%	98.5%	96.9	96.6%	99.8%	104	86.7%	105	102%	94.7%	101	85.8%	108	104%	106%		
COc1cc(-c2nn(-c3ccc(NC(=O)Nc4ccc(Cl)c(C(F)(F)F)c4)cc3)cc2-c2ccncc2)ccc1Cl	2.97% (active)	17.9	39	8.98% (active)	-51.7% (active)	11.9	-52.3% (active)	-94% (active)	34	13.2%	12.1	7.76% (active)	-30.2% (active)	21.7	-7.8% (active)	14.7	-3.17% (active)	1.7% (active)		
COc1ccc(C(=O)N2N=C(c3ccc(Br)cc3)CC2c2cn(-c3ccccc3)nc2-c2ccccc2)cc1 (stereo not given)	42.4%	88.9	78	22.6%	41.8%	22.8	74%	26.2%	47.2	43.4%	73.1	61.3%	82.4%	71.9	70.9%	92.4	79.6%	39.1%		
COc1ccc(C2CC(=O)c3c(O)cc(OC4OC(COC5OC(C)C(O)C(O)C5O)C(O)C(O)C4O)cc3O2)cc1O (stereo not given)	105%	105	81.7	10.3%	110%	98.3	100%	112%	136	167%	96.1	111%	111%	112	87.8%	98.7	95.5%	98.7%		
O=C(O)c1ccc(-c2nn(-c3ccc(C(=O)O)cc3)cc2CNc2ccc(Br)cc2)cc1	106%	115	100	104%		101	102%	108%	102	102%	106	115%	111%	94.1	101%	101	101%	97.6%	102	85.4
O=C(NC(=S)NNC(=S)NNc1ccccc1)c1ccccc1	25.9%	40.6	68.2	43%	13.2%		67.7%	81%	98	9.51% (active)	25.5	78.2%	62.8%	59.5	6.98% (active)	25.5		71.7%		
CCOC(=O)C(C)C(C)(O)c1ccccc1 (stereo not given)	98.5%	94.1	93.2	109%	103%		94.1%	112%	110	100%	84.2	103%	103%	98.6	103%	105		96.3%		
CNc1nc2ncn(C)c2c(=O)[nH]1	105%	98.5	88.2	96.5%	103%		103%	94.5%	106	65.5%	98.8	90.9%	106%	95.5	101%	96.2		112%		
CCCCCCCCCC(C)NC(=O)CCl (stereo not given)	90%	96.5	96.6	102%	107%		93.1%	113%	102	97.3%	93.8	93%	101%	95.1	99.8%	99.9		107%		
O=C(O)c1ccc(Br)nc1	102%	98.4	101	91.6%		89.6	100%	105%	100	100%	94.2	100%	105%	95.4	96.9%	97.7	88.3%	101%	94.6	87.8
CC(C)(C)c1cc(C[P+](c2ccc(Cl)cc2)(c2ccc(Cl)cc2)c2ccc(Cl)cc2)cc(C(C)(C)C)c1O	86.5%	90.6	86.1	98.9%	94.9%		99.1%	50.4%	108	32.4%	37.4	102%	68%	99.1	91.9%	105				

From PubChem BioAssay (NCI)
